Reference: PubChem BioAssay AID485317 (Broad Institute, 2010)
Out of some 290,000 compounds screened, about 11,000 (3.8%) were called active. The full list was thinned out, with actives kept by preference. Values without a mark were called inactive.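 How the source made its calls: active means mean replicate inhibition above about 79%, with every replicate also reaching it (limit read from the data); inconclusive means only one of the two criteria met; inactive means mean below limit and not every replicate reaching it.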

Biological target: FAD-linked sulfhydryl oxidase ALR (Homo sapiens) (UniProt P55789)
Assay: ALR-catalysed DTT oxidation blockers – biochemical, H2O2 detection, HRP-luminol luminescence, single point, primary screen (AID 485317)
Conditions: purified ALR, stronger effect = higher value, concentration not given here

FAD-linked sulfhydryl oxidase ALR (Homo sapiens), sequence (P55789 whole entry, looked up): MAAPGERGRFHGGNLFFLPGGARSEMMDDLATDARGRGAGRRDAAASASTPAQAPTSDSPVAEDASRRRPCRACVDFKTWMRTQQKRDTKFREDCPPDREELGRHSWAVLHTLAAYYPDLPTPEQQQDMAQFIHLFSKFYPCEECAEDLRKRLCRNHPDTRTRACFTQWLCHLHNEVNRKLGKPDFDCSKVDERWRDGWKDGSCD

Compared with `Cc1ccc(S(=O)(=O)NC2CCCCCC2)cc1`, `Cc1ccccc1C(=O)Nc1ccc(N2CCCCCC2)cc1` is higher in inhibition: -3.36% for the first, 68.7% for the second.

First: Cc1ccccc1NC(=O)NCc1ccco1
Second: O=C(Nc1ccccc1)Nc1ccccc1C(=O)NCc1ccco1
The inhibition of the first is lower: -5.6% for the first, -2.76% for the second.

First: O=C(OCC(=O)N1CCc2ccccc21)c1ccc([N+](=O)[O-])cc1
Second: O=C1CN(C(=O)COC(=O)/C=C/c2ccc(F)cc2)c2ccccc2N1
The inhibition of the first is lower: -3.86% for the first, -2.48% for the second.

Compared with `O=C(/C=C/c1ccccc1[N+](=O)[O-])NCC1CCCO1` (stereo not given), `O=[N+]([O-])c1ccccc1/C=C/CN1CCC(O)CC1` is lower in inhibition: -4.47% for the first, -20.9% for the second.

Compared with `COc1ccc(/C(C)=N/NC(=O)c2ccc3nc[nH]c3c2)cc1`, `COc1ccc(C(=O)NC(=S)Nc2ccc(N3CCCC3)cc2)cc1OC` is higher in inhibition: -6.54% for the first, 2.05% for the second.

Going from `CC/C(O)=N\S(=O)(=O)c1ccc(N=NN(C)C)cc1` to `COc1ccc(CC(=O)OC(C)C(=O)Nc2ccc(S(N)(=O)=O)cc2)cc1` (stereo not given), the inhibition rises from -19.2% to -3.25%.

Compared with `Cc1cc(C)c(-c2csc(NC(=O)CCCc3nc4ccccc4c(=O)[nH]3)n2)c(C)c1`, `Cc1ccc(Cc2nnc(SCC(=O)Nc3ccc(C)cc3C)[nH]c2=O)cc1` is lower in inhibition: -7.67% for the first, -13.1% for the second.

Going from `O=C(Cn1cnc2c(nnn2-c2ccccc2)c1=O)N1CCC(Cc2ccccc2)CC1` to `CC1(C)CC(=O)C(CC(=O)N2CCC(Cc3ccccc3)CC2)C(=O)C1`, the inhibition rises from -5.43% to 2.75%.

Going from `CCN(CC(=O)NCc1cccs1)C(=O)c1ccc(OC)c(S(=O)(=O)N2CCOCC2)c1` to `CN1CCN(S(=O)(=O)c2cccc(C(=O)Nc3sccc3C#N)c2)CC1`, the inhibition rises from -4.54% to 6.71%.

First: CCC(C)N(C(=O)CSc1nnnn1-c1ccccc1OC)C1CCS(=O)(=O)C1 (stereo not given)
Second: CCN(CC(=O)Nc1ccccc1OC)C(=O)CC1CC2CCC1C2 (stereo not given)
The inhibition of the first is lower: 1.16% for the first, 1.64% for the second.

First: NS(=O)(=O)c1ccc(NC(=O)COC(=O)CCc2c[nH]c3ccccc23)cc1
Second: NS(=O)(=O)c1ccc(CCNC(=O)CN2C(=O)c3ccccc3S2(=O)=O)cc1
The inhibition of the first is higher: 23.6% for the first, 20.2% for the second.

Compared with `O=C(NCCS(=O)(=O)N1CCN(c2ccccc2)CC1)c1ccco1`, `COc1cccc(C(=O)Nc2ccc(N3CCN(C(=O)c4ccco4)CC3)cc2)c1` is lower in inhibition: 4.33% for the first, -0.228% for the second.

First: O=C(Cn1cnc2c(OCc3ccccc3)ncnc21)NCCCn1ccnc1
Second: COc1ccc(CNc2nc3c(c(=O)[nH]c(=O)n3C)n2Cc2ccccc2)cc1
The inhibition of the first is higher: -1.71% for the first, -2.89% for the second.

Going from `O=C1CN(C(=O)COc2c(Cl)cccc2Cl)c2ccccc2N1` to `Cc1ccc(OCC(=O)Oc2ccccc2[N+](=O)[O-])cc1`, the inhibition rises from -8.36% to 8.6%.

First: COc1ccc(S(=O)(=O)NCc2cccnc2)cc1NC(=O)c1ccc(C)cc1
Second: COc1ccccc1N(C)S(=O)(=O)c1ccc(Cl)c(C(=O)Nc2ccncc2)c1
The inhibition of the first is higher: -2.4% for the first, -13.7% for the second.

First: CC(C)(C)NS(=O)(=O)NC(=O)C1=C(N2CCCC2)COC1=O
Second: CC(=O)Nc1ccc(S(=O)(=O)Nc2ccc(N3CCOCC3)c(F)c2)cc1
The inhibition of the first is lower: 2.74% for the first, 3.94% for the second.

First: CC(=O)Nc1ccc(C(=O)Nc2cccc(S(=O)(=O)NC3=NCCC3)c2)cc1
Second: CC(=O)Nc1ccc(NS(=O)(=O)c2ccc3c(c2)NC(=O)CC(=O)N3)cc1
The inhibition of the first is higher: -4.84% for the first, -6.71% for the second.

Compared with `CC(=O)c1nn(-c2ccc(C)cc2)cc1C(=O)c1cccc(Br)c1`, `COC(=O)c1cccc(NC(=O)c2cccc(N3C(=O)CCC3=O)c2)c1` is higher in inhibition: -13.6% for the first, -1.61% for the second.

Compared with `CC(=O)N/C(=C\c1ccccc1)C(=O)OC(C)C(=O)N(C)c1ccccc1` (stereo not given), `Oc1ccc2ccccc2c1N=Nc1nccs1` is lower in inhibition: 0.887% for the first, -13.2% for the second.

Going from `Cc1nc(SCc2ccc(F)cc2)c([N+](=O)[O-])[nH]1` to `O=C(COc1cccnc1[N+](=O)[O-])Nc1ccc(Cl)cc1F`, the inhibition falls from 1.42% to -1.28%.

Compared with `Cc1nc2nc(SCC(=O)c3ccccc3)[nH]c2cc1Br`, `C=CCSc1nc2c(c(=O)[nH]c(=O)n2C)n1Cc1ccccc1` is lower in inhibition: -4.01% for the first, -5.44% for the second.

Going from `O=C1CCCCC1Sc1ccc(Cl)cc1[N+](=O)[O-]` (stereo not given) to `CCCC(=O)OCC(=O)Nc1cc(Cl)ccc1[N+](=O)[O-]`, the inhibition rises from -27.8% to -5.98%.

First: CCOc1ncccc1C(=O)Nc1ccc2c(c1)OCCO2
Second: COc1ccc(C(=O)Nc2ccc(N3CCC(C)CC3)cc2)cc1Br
The inhibition of the first is higher: 4.02% for the first, -4.62% for the second.

`COc1ccc(OCC(=O)Nc2cc(C)c(Cl)cc2OC)c([N+](=O)[O-])c1` gave an inhibition of -2.93%.

`Cc1cccc(Nc2ccccc2C(=O)NCc2ccco2)c1C` was tested, and the inhibition was 98.6% (active).
For `CC1CCCCC1NC(=O)/C(C#N)=C/C=C/c1ccccc1[N+](=O)[O-]` (stereo not given), the inhibition was 97.6% (active).
With `CN(C)N=Nc1ccc2nc[nH]c2c1` the inhibition was 92.1% (active).
In the case of `O=C(CN1CCOc2ccccc21)N1CCC(Cc2ccccc2)CC1`, the inhibition is reported as 98.1% (active).
`CC1(C)OC(=O)C(=CSc2ccc(C(C)(C)C)cc2)C(=O)O1` was tested, and the inhibition was 97.7% (active).
With `CC(OC(=O)CCCc1c[nH]c2ccccc12)C(=O)Nc1ccc(S(N)(=O)=O)cc1` (stereo not given) the inhibition was 81.6% (active).
For `Cc1nc(SCC(=O)c2ccccc2)c([N+](=O)[O-])[nH]1`, the inhibition was 97.8% (active).
In the case of `Oc1ccc(N=Nc2nccs2)c(O)c1`, the inhibition is reported as 83.1% (active).
In the case of `CC(=O)Nc1ccc(S(=O)(=O)Nc2ccc(N3CCCCC3)cc2)cc1`, the inhibition is reported as 99.4% (active).
`COc1cccc(C(=O)Nc2ccc(N3CCCC3)cc2)c1` was tested, and the inhibition was 100% (active).
`COc1cccc(OC)c1C(=O)Nc1ccc(N2CCCCC2)cc1` was tested, and the inhibition was 86% (active).
`Cn1c(=O)[nH]c(=O)c2c1[nH]c(=S)n2Cc1ccccc1` was tested, and the inhibition was 86.9% (active).
`Cc1cc(NC(=O)COC(=O)COc2ccc(Cl)cc2C)c([N+](=O)[O-])cc1C` was tested, and the inhibition was 89.5% (active).
